POLK inh = qHTS for Inhibitors of Polymerase Kappa | DNA polymerase kappa (Homo sapiens), Q9UBT6 | purified Pol kappa, fluorescent DNA synthesis assay, 10 min | Potency, µM (doses to about 107 µM), for the others: top-dose activity, negative = inhibition, usual class: inhibitors | hit rate 0.53% among 400,000 | AID 588579, 2011; note: % is set by controls: 0 for no effect and ±100 for the full control effect
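Inhibition of 10 nM Pol kappa is measured by a fluorescent read-out at 0 and 10 min following addition of 50 nM substrate (final), with a 15-min room-temperature compound preincubation.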
FEN1 inh = qHTS Assay for the Inhibitors of Human Flap endonuclease 1 (FEN1) | Potency, µM (series often up to 114 µM), for the others: at the top dose activity change, negative = inhibition, usual class: inhibitors | AID 588795, 2011 | P39748 | Recombinant FEN1 flap cleavage, fluorescence, 15 min | hit rate 0.35% among 390,000; note: % is set by controls: 0 for no effect and ±100 for the full control effect; nearly all actives have a fitted effect of over 65% in size
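With each library titrated from low to high concentration, compounds met 10 nM FEN1 for 15 min at room temperature before 50 nM substrate was added; readings at 0 and 15 min fed four-parameter Hill curve fits.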
WRN inhibitor = qHTS for Inhibitors of WRN Helicase | Bifunctional 3'-5' exonuclease/ATP-dependent helicase WRN (Homo sapiens), Q14191 | hit rate 0.46% among 360,000 | WRN helicase unwinding, fluorescent forked duplex, kinetic | Potency, µM (top dose mostly 114 µM), inactives show at the highest dose activity change, negative = inhibition, hits mostly inhibitors; note: % is set by controls: 0 for no effect and ±100 for the full control effect; nearly all actives have a fitted effect of over 55% in size
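Kinetic red-fluorescence monitoring (525/598 nm) tracks WRN helicase activity after 100 nM fluorophore-quencher forked duplex and 2 mM ATP are added to 20 nM enzyme pretreated 15 min at room temperature with compound.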
POLH inh = qHTS for Inhibitors of Polymerase Eta | DNA polymerase eta (Homo sapiens), Q9Y253 | recombinant Pol eta, fluorescent DNA replication assay | Potency, µM (titrated, usually from 114 µM), inactives show at the top dose activity change, negative = inhibition, usual class: inhibitors | hit rate 1.2% among 390,000; note: % is set by controls: 0 for no effect and ±100 for the full control effect
Target sequence (Q9Y253 whole entry, looked up): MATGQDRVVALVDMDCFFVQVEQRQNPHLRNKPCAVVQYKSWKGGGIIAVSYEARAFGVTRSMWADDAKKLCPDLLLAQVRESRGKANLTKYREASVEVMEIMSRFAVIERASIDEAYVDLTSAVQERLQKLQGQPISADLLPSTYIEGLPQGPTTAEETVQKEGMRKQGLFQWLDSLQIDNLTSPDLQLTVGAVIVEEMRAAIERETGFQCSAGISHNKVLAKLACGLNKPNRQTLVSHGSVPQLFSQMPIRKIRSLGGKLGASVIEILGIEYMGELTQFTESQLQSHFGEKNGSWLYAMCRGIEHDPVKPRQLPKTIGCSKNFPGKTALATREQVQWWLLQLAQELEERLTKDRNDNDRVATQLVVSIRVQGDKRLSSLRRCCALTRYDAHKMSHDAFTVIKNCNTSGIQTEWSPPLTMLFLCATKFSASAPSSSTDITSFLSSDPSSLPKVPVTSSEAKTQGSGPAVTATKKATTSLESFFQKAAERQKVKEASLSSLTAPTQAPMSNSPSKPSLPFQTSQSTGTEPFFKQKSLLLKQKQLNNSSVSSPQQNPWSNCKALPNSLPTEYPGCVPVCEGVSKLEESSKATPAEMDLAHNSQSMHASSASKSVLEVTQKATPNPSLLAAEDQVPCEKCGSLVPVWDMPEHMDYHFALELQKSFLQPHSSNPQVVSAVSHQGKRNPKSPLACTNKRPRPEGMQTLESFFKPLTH
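Pol eta at 10 nM preincubated with compounds 15 min at room temperature; reaction started with fluorescent substrate (50 nM final) and read kinetically at 0 and 10 min.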
Pol iota inh = qHTS for Inhibitors of Polymerase Iota; DNA polymerase iota (Homo sapiens), Q9UNA4; Pol iota fluorescent replication assay, 10 min; Potency, µM (top dose mostly 115 µM), for the others: at the top dose activity, negative = inhibition, actives largely listed as inhibitors; hit rate 1% among 390,000; AID 588590, 2011
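Pol iota at 10 nM preincubated 15 min with compounds at room temperature; reaction started with fluorescent substrate, 50 nM final. Fluorescence read kinetically at 0 and 10 min; buffer-only wells as negative control.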
POLB inh = qHTS Assay for Inhibitors of DNA Polymerase Beta; Pol beta primer extension/strand displacement, fluorescence kinetic; Potency, µM (highest dose often 114 µM), without a hit: at the top dose activity change, negative = inhibition, hits mostly inhibitors; hit rate 1.3% among 340,000; AID 485314, 2010; note: % is set by controls: 0 for no effect and ±100 for the full control effect
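Reaction started by 50 nM substrate onto compound-treated Pol beta (10 nM, 15 min preincubation, room temperature); plates read at 0 min and 10 min. Normalized concentration-effect data fitted by four-parameter Hill equation.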
An asterisk follows results filed as active; u = inconclusive; x = not tested or not shown; ! = not active in a repeat; [ ] = remark or other dose. The list is not random: actives were taken first. Their share in the collection is about 2.4%. Calls come from the whole dose curve; as a rule, active = well fitted curve in the direction sought with a large enough effect; inconclusive = small, poorly fitted or top-dose-only effect, or another doubt; inactive = no such curve, though single readings can be large; an effect the other way counts as inactive or inconclusive. Potency is the fitted concentration of half-maximal effect.

SMILES | POLK inh | FEN1 inh | WRN inhibitor | POLH inh | Pol iota inh | POLB inh
COc1ccc(O)c(/C=N/NC(=O)c2ccc(OCc3cccc(Br)c3)cc2)c1 | -9% | 3% | -6% | -10% | u | 16µM*
CCN(CC)c1ccc(NC(=O)Nc2ccc(C(C)=O)cc2)cc1 | -19% | -2% | -2% | -1% | 2% | u
O=C(Cc1ccccc1)NC1(O)C(=O)c2ccccc2C1=O | -1% | -14% | -2%[11.6 µM] | u | 7.1µM* | 31%
COC(=O)/C(=C/Nc1ccc(O)cc1)[N+](=O)[O-] | -7% | -23% | -6% | -10% | 7.1µM* | 16%
CC1=CC(C)(C)N2C(=O)C(=Nc3ccc(O)cc3)c3cccc1c32 | -27% | u | u | 20µM* | 7.9µM* | 0%
O=C(Nc1cccc(C2=NCCN2)c1)Nc1cccc(C2=NCCN2)c1 | 7.5µM* | -13% | 8% | 22µM* | 10% | x
Cc1ccc(-c2cc(C3C4C=CCC(C)C4C(=O)N3Cc3ccccc3)ccc2F)cc1 (configuration not stated) | -45% | -26% | x | x | u | x
COc1ccc(OC)c(CNS(=O)(=O)c2c(C(=O)N3CCCCCC3)c(C)n(C)c2C)c1 | 0% | -3% | x | -16% | 32% | 1%
CNS(=O)(=O)c1cccc(C(=O)OCC(=O)c2ccc[nH]2)c1 | -42% | 10% | -33% | 45µM* | 40µM* | x
Cc1ccccc1NC(=O)NNC(=O)COc1ccc2ccccc2c1 | -14% | 6% | u | -12% | u | 16µM*
O=C(C1CCCCC1)N(CCN1CCN(c2ccccc2CO)CC1)c1ccccn1 | 4%[19.4 µM] | x | x | x | x | x
O=C(O)/C(=C\c1ccco1)NC(=O)c1cccc2ccccc12 | 50µM* | -24% | -16% | 50µM* | u | -1%
CC(=O)Nc1ccc(S(=O)(=O)/N=C2/NC(=O)/C(=C\c3ccco3)S2)cc1 | u | -31% | -2%[11.6 µM] | 20µM* | u | 10µM*
C[C@@H]1O[C@H](O[C@@H]2C(O)[C@H](O)[C@@H](CO)O[C@H]2Oc2cc(O)c3c(=O)cc(-c4ccc(O)cc4)oc3c2)[C@H](O)[C@H](O)[C@H]1O (some centres not stated) | 3%[60.1 µM] | x | x | x | x | x
CCC(C(=O)NC1CCCC1)N(C(=O)c1snc(C(N)=O)c1N)c1ccc(OC)c(OC)c1 (configuration not stated) | 0% | -3% | -6% | -4% | 67% | -24%
C=CCn1c(C)cc(C(=O)Cn2c(C(C)O)nc3ccccc32)c1C (configuration not stated) | -1% | -5% | -3% | -19% | 137% | 61%
CC(C)(C)n1ncc2c(=O)n(Cc3ccc(F)c(C(F)(F)F)c3)cnc21 | -7% | -9% | x | x | 7% | x
CCCNS(=O)(=O)c1ccc(NC(=O)Cc2cccs2)cc1 | -2% | 10% | 9% | -5% | 16% | -29%
O=c1cc(O)nc(SCc2ccccc2)n1-c1ccccc1 | u | -16% | -16% | -9% | u | 14%
NS(=O)(=O)c1ccc(-c2ccc(/C=C3\C(=O)Nc4cc(Cl)ccc43)o2)cc1 | -19% | 3% | -18% | u | u | u
Cc1ccc(S(=O)(=O)CCC(=O)c2cccc([N+](=O)[O-])c2)cc1 | -12% | -25% | 14µM* | -4% | 84% | 8%
CCN(CC)CCCNC(=O)c1cc2c(-c3ccc(Cl)cc3)nn(C)c2s1 | -23% | 45µM* | 93% | 21% | u | u
O=C1OCCC1Sc1nc2ccccc2c(=O)n1Cc1ccc(F)cc1 (configuration not stated) | -29% | -8% | -11% | u | u | 25µM*
C[N+](C)(C)c1ccc(/C=C/c2ccnc3ccccc23)cc1 | -41% | 45µM* | x | x | 31% | x
O=c1c2ccccc2nc(/C=C/c2cccnc2)n1CCc1ccccc1 | -22% | -3% | u | u | 7.9µM* | 17%
SMILES | POLK inh | FEN1 inh | WRN inhibitor | POLH inh | Pol iota inh | POLB inh
O=C(CSc1nnc(-c2ccncc2)n1-c1ccccc1)Nc1ccc(C(=O)O)cc1 | -10% | -3% | 0% | -3% | 7% | 9%
COc1cc2c(cc1OC)C(c1cc(-c3cc(Cl)ccc3Cl)oc1C)=NCC2 | -9% | 1% | x | x | -14% | x
CC(C(=O)Nc1ccc(O)cc1C(=O)O)N1C(=O)/C(=C\c2cccs2)SC1=S (configuration not stated) | u | -24% | -4%[11.6 µM] | 22µM* | u | u
O=c1c2ccccc2sn1-c1cc(S(=O)(=O)N2CCOCC2)ccc1N1CCOCC1 | 3% | 32µM*! | u | -11% | 38% | 11%
COc1ccc(/C=C/C(=O)NCCSCc2ccco2)cc1OC | -40% | 16% | -23%[57.1 µM] | -29% | 71µM* | -14%
Cc1ccc(N2CC(C(=O)Nc3ccc(S(=O)(=O)NCC4CCCO4)cc3)CC2=O)cc1 (configuration not stated) | -6% | 10% | -4% | -11% | u | 56µM*
COc1ccc(CNc2cc(-c3ccccc3C)ncn2)c(OC)c1 | -7%[60.1 µM] | x | x | x | x | x
Cc1ccc(-n2nc3c(N4CCC(C(=O)NCCC(C)C)CC4)nnc(C)c3c2C)cc1 | -12% | 12% | x | -9% | 6% | -2%
Cc1ccc(S(=O)(=O)ON2C(=O)c3ccccc3C2=O)c(C)c1 | 2% | u | 45µM* | -19% | 112% | 4%[57.1 µM]
CCCS(=O)(=O)c1ncc(Cl)c(C(=O)N2CCN(c3ccc(OC)cc3)CC2)n1 | -4%[60.1 µM] | u | x | -6% | -12% | -1%
Cc1ccccc1Cn1c(=O)n(CCCCC(=O)NCc2ccccc2Cl)c(=O)c2ccccc21 | -10% | 4% | x | -3% | 43% | 2%
O=C(Nc1nccs1)c1cc(-c2ccccn2)nc2c(Cl)cccc12 | -34% | u | 4% | u | 25µM* | u
COc1ccccc1Oc1nc2c(c(=O)n(Cc3ccccc3F)c(=O)n2C)n1C | 9% | -3% | 7% | -10% | -1% | 18µM*
CCc1ccccc1NC(=O)CCS(=O)(=O)c1ccc(OC)cc1 | -19% | 3% | -8% | u | 31% | 35µM*
CC(C)NC(=O)COC(=O)CNC(=O)C1CCCCC1 | -25% | 5% | x | x | 12% | x
CCn1c(SC(C)C(=O)Nc2ccc(C)cc2)nnc1-c1ccccc1 (configuration not stated) | 10% | 0% | x | x | -4% | x
